Source: PubChem
Mcl1 Noxa PPI = disrupts binding of human Mcl-1 to Noxa peptide; TR-FRET Mcl-1/Noxa peptide binding, 2 h; inhibition, % at 21.7 µM; 220,000 compounds, 1.5% hits;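 active = compounds that cut the protein-peptide binding signal by more than 50% relative to plate controls in a single-dose test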;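 also: His-tagged Mcl-1 with rhodamine Noxa BH3 peptide and terbium anti-His antibody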
Target sequence (Q07820 whole entry, looked up): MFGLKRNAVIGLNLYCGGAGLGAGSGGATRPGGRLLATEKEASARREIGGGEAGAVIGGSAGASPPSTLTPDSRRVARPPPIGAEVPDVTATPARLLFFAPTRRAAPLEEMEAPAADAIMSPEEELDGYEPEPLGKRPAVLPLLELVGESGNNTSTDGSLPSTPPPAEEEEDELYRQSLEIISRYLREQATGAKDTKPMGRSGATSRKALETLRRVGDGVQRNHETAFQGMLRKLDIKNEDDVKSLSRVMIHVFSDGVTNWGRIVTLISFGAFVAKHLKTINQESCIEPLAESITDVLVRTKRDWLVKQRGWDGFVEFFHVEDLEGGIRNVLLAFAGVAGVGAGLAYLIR
Mcl1 Bid PPI = Mcl-1/Bid interaction inhibition | Q07820 | TR-FRET Mcl-1/Bid-Dy647 peptide binding, 1536-well | inhibition, % at 21.7 µM | 220,000 compounds, 0.97% hits | AID 1021;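 active = compounds that cut the binding signal by more than half at the single screening dose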;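 also: His-tagged Mcl-1 with europium anti-His antibody binding Bid BH3 peptide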
NOD2-RIPK2 inh = blocks binding of human NOD2 to RIPK2 | O43353 | CHO BLA complementation NOD2-RIPK2, CCF4 ratio | inhibition, % at 4.98 µM | 360,000 compounds, 0.38% hits; in the data active = inhibition above about 21%
TLR9-MyD88 inh = inhibitors of human TLR9-MyD88 binding; 340,000 compounds, 0.21% hits; CHO BLA complementation TLR9-MyD88, CCF4 FRET ratio; inhibition, % at 4.98 µM;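 active = inhibition above the mean over all tested compounds plus 3 SD, cut at about 21% in these data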
Bim-Mcl-1 = inhibitors of Bim-Mcl-1 interaction, human. 190,000 compounds, 0.1% hits. Q07820. inhibition, % at 10 µM. Bead-based flow cytometry, Bim peptide-Mcl-1 binding; in the data active = inhibition above about 40%
TLR4-MyD88 BLA = TLR4-MyD88 interaction inhibition in cells; 200,000 compounds, 0.18% hits; inhibition, % at 8.4 µM; HeLa CL3-4 TLR4/MyD88 BLA complementation, FRET ratio; in the data active = inhibition above about 25%
A number is an active result; ! = not active in a repeat. Only some compounds are listed: those with a hit (about 1.8% of all), similar ones and a draw of the others.

Screening O=c1cc(CN2CCN(c3ccc(O)cc3)CC2)nc2scc(-c3ccccc3)n12 returned Mcl1 Noxa PPI 67, Mcl1 Bid PPI inactive, NOD2-RIPK2 inh inactive, TLR9-MyD88 inh inactive, Bim-Mcl-1 inactive and TLR4-MyD88 BLA inactive.
O=C(O)C(Cc1ccccc1)N1C(=O)/C(=C/C=C/c2ccco2)SC1=S (stereo not drawn) was read as Mcl1 Noxa PPI 102, Mcl1 Bid PPI 98, NOD2-RIPK2 inh inactive and TLR9-MyD88 inh inactive.
Screening Cc1ccc(S(=O)(=O)C(CCC(=O)N2CCOCC2)S(=O)(=O)c2ccc(C)cc2)cc1 returned Mcl1 Noxa PPI 99.8, Mcl1 Bid PPI inactive, NOD2-RIPK2 inh inactive, TLR9-MyD88 inh inactive, Bim-Mcl-1 inactive and TLR4-MyD88 BLA inactive.
CCC(C)(C)NC(=O)CN(C(=O)CCC(=O)Nc1nccs1)c1ccc2c(c1)OCCO2 was read as NOD2-RIPK2 inh inactive and TLR9-MyD88 inh inactive.
`CC(C)c1ccc(/C=N/NC(=O)c2ccccc2Cl)cc1` gave Mcl1 Noxa PPI inactive, Mcl1 Bid PPI inactive, NOD2-RIPK2 inh inactive, TLR9-MyD88 inh inactive, Bim-Mcl-1 45 and TLR4-MyD88 BLA inactive.
For COc1ccc(-n2nc3c(c2NC(=O)C(C)Oc2ccccc2)CS(=O)C3)cc1 (stereo not drawn) the results were NOD2-RIPK2 inh inactive and TLR9-MyD88 inh inactive.
`CCOc1ccc(NC(=O)N(CCN2CCOCC2)Cc2ccc3c(c2)CCCN3CC)cc1` gave Mcl1 Noxa PPI 78, Mcl1 Bid PPI inactive, NOD2-RIPK2 inh inactive, TLR9-MyD88 inh inactive, Bim-Mcl-1 inactive and TLR4-MyD88 BLA inactive.
Screening C/C(=N\NC(=O)c1cc(-c2cccc([N+](=O)[O-])c2)n[nH]1)c1ccccc1O returned Mcl1 Noxa PPI 58, Mcl1 Bid PPI 73, NOD2-RIPK2 inh inactive, TLR9-MyD88 inh inactive, Bim-Mcl-1 inactive and TLR4-MyD88 BLA inactive.
Screening O=[N+]([O-])c1ccc(NN=C(Oc2ccccc2)c2ccc([N+](=O)[O-])cc2)cc1 returned NOD2-RIPK2 inh inactive and TLR9-MyD88 inh inactive.
CC(C)c1nnc2c(N(C)S(=O)(=O)c3ccccc3)nc3ccccc3n12 was read as NOD2-RIPK2 inh inactive and TLR9-MyD88 inh inactive.
For Cc1ccc(C(C)C)c(OCC(=O)NN=C(CCl)CCl)c1 the results were Mcl1 Noxa PPI inactive and Mcl1 Bid PPI inactive.
`Nc1ccccc1C(=O)NCc1ccco1` gave NOD2-RIPK2 inh inactive and TLR9-MyD88 inh inactive.
COc1ccc(NC(=O)c2ccccc2N(Cc2ccccc2)S(C)(=O)=O)cc1 was read as Mcl1 Noxa PPI 83, Mcl1 Bid PPI inactive, NOD2-RIPK2 inh inactive, TLR9-MyD88 inh inactive, Bim-Mcl-1 inactive and TLR4-MyD88 BLA inactive.
Screening COc1ccc(CNc2ncnc3cc(Cl)ccc23)cc1OC returned Mcl1 Noxa PPI inactive, Mcl1 Bid PPI inactive, NOD2-RIPK2 inh inactive, TLR9-MyD88 inh inactive, Bim-Mcl-1 inactive and TLR4-MyD88 BLA inactive.
Screening Cc1ccc(NC(=S)Nc2ccc(Cl)c(Cl)c2)c(OC(F)F)c1 returned Mcl1 Noxa PPI inactive, Mcl1 Bid PPI inactive, NOD2-RIPK2 inh inactive, TLR9-MyD88 inh inactive, Bim-Mcl-1 inactive and TLR4-MyD88 BLA inactive.
For CCN(CC)S(=O)(=O)c1ccc(NC(=O)Nc2cccc(C(F)(F)F)c2)cc1 the results were Mcl1 Noxa PPI inactive, Mcl1 Bid PPI 101, NOD2-RIPK2 inh inactive, TLR9-MyD88 inh inactive, Bim-Mcl-1 inactive and TLR4-MyD88 BLA inactive.
For COc1cc2cc3c(N)c(C(=O)Nc4sc(C)c(C)c4C#N)sc3nc2cc1OC the results were Mcl1 Noxa PPI 98, Mcl1 Bid PPI 66, NOD2-RIPK2 inh inactive, TLR9-MyD88 inh inactive, Bim-Mcl-1 inactive and TLR4-MyD88 BLA inactive.
Screening CC1(C)CC(=O)C2=C(C1)NC(=O)CC2 returned NOD2-RIPK2 inh inactive.
For CCc1oc2ccccc2c1C(=O)c1cc(Br)c(O)c(Br)c1 the results were Mcl1 Noxa PPI inactive, Mcl1 Bid PPI 52!, NOD2-RIPK2 inh inactive, TLR9-MyD88 inh inactive, Bim-Mcl-1 inactive and TLR4-MyD88 BLA inactive.
Screening CCc1nnc(SCC(=O)Nc2ccccc2)n1CC1CCCO1 (stereo not drawn) returned NOD2-RIPK2 inh inactive and TLR9-MyD88 inh inactive.
Screening COc1ccc(C(=S)N2CCCCCC2)cc1 returned Mcl1 Noxa PPI inactive, Mcl1 Bid PPI inactive, NOD2-RIPK2 inh inactive, TLR9-MyD88 inh inactive, Bim-Mcl-1 41 and TLR4-MyD88 BLA inactive.
`CN1CCc2cccc3c2[C@H]1Cc1ccc(O)c(O)c1-3` gave Mcl1 Noxa PPI 88, Mcl1 Bid PPI inactive, NOD2-RIPK2 inh inactive, TLR9-MyD88 inh inactive, Bim-Mcl-1 inactive and TLR4-MyD88 BLA inactive.
